Common to all, as to parameters: scale not given: direction of the effect not stated beside the values
Experiment [1] has as its target Protein translocase subunit SecA (Escherichia coli (strain K12)) (UniProt P10408). Kind of experiment: Assay to Identify E. coli SecA ATPase Inhibitors. The class given is functional. The note with it: 30 µM.
In experiment [2] the target is T1, Ubiquitin-activating enzyme e1, putative (Leishmania donovani (strain BPK282A1)) (UniProt E9BSI1).
T1 sequence (whole entry): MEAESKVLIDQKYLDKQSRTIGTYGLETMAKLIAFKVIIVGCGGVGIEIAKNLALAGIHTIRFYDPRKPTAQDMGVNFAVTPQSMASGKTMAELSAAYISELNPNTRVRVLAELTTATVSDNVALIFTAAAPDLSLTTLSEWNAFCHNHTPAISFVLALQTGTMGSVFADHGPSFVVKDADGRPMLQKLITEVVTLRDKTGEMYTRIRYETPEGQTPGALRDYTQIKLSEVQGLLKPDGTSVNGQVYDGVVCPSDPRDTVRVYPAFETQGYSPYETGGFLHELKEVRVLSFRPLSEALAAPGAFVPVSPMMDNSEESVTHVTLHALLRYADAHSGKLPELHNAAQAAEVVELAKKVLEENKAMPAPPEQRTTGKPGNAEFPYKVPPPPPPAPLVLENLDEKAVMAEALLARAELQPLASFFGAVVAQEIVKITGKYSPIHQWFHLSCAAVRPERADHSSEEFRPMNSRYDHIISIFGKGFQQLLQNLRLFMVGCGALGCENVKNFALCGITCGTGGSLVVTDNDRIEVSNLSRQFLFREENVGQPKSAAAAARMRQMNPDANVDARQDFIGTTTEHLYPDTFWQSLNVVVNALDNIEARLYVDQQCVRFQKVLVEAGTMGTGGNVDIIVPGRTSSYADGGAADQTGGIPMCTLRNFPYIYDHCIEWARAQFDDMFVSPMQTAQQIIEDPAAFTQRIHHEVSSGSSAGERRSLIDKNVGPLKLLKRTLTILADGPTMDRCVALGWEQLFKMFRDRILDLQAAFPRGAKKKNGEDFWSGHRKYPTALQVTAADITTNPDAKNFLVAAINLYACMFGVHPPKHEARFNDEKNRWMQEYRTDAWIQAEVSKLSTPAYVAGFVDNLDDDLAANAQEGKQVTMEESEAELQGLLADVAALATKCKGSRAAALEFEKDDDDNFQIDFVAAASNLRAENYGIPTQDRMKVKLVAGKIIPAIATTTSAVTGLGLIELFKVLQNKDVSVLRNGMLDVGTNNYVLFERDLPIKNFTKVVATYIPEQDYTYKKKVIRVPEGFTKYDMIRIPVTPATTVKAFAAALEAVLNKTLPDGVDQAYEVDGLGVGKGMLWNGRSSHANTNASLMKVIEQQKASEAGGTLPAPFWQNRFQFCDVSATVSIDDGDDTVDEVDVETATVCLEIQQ
As to the kind of experiment: Leishmania donovani Ubiquitin Activating Enzyme (LdE1). The class given is functional. To be noted: 30 µM.

Experiment [3] addresses AMP-activated protein kinase, AMPK (Homo sapiens) (UniProt P54646+O43741+P54619+Q9UGJ0+Q9Y478+Q13131+Q9UGI9). Kind of experiment: AMP-dependent Kinase enzyme assay. An in vitro enzyme assay that detects ADP turnover that is directly proportional to AMPK activity. This uses naive AMPK that is activated during the assay with MK-8722. Format: functional. The note with it: 30 µM.

Experiment [4] deals with Sialic acid-binding Ig-like lectin 9 (Homo sapiens) (UniProt Q9Y336). As to the kind of experiment: Hs-Siglec9 ALPHAscreen SOP 20170721. The note with it: 10 µM.
Sialic acid-binding Ig-like lectin 9 (Homo sapiens), sequence (Q9Y336 whole entry): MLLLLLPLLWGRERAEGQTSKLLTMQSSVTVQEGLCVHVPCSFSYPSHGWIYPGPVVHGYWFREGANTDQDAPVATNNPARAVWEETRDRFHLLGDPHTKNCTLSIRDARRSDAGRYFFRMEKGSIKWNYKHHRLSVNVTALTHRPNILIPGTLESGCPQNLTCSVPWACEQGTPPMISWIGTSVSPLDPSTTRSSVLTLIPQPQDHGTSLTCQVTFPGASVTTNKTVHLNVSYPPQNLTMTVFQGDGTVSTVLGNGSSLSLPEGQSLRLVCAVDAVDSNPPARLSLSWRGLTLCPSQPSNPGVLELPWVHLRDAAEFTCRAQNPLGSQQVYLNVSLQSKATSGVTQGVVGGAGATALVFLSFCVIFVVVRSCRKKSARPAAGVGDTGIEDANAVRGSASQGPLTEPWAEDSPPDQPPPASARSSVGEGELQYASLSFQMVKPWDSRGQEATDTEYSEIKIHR
The next experiment concerns Trypanosoma cruzi. Kind of experiment: Trypanosoma cruzi phosphomannomutase and mannose-1-phosphate guanylyltransferase assay. To be noted: 10 µM. Format: functional.
The target of experiment [5] is T2, Arginase-2, mitochondrial (Homo sapiens) (UniProt P78540).
T2 sequence (whole entry): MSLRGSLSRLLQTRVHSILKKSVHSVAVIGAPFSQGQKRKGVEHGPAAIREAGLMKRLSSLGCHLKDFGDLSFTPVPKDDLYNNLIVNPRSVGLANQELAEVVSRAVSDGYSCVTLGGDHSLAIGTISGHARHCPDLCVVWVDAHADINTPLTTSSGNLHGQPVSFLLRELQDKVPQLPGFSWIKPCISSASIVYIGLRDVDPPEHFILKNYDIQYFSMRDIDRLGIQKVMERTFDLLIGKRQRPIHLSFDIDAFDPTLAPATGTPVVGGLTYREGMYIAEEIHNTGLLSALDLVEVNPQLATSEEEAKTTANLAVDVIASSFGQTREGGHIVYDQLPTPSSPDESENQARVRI
Kind of experiment: in vitro enzyme assay to detect the production of urea directly proportional to the activity of Arginase II. Also: in the data most compounds retested in dose-response had high values. The class given is functional. The note with it: 33.3 µM.

The target in experiment [6] is T3, Proteasome subunit beta (Trypanosoma cruzi) (UniProt O96673).
T3 sequence (whole entry): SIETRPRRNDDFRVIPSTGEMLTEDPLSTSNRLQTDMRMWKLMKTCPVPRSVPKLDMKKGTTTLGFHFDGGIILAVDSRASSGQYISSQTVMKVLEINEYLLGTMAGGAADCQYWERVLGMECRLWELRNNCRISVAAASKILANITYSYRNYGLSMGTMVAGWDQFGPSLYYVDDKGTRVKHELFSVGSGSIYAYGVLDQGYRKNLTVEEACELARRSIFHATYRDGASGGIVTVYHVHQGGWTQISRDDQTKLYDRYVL
As to the kind of experiment: Trypanosoma cruzi proteasome chymotrypsin-like activity (TcProtChymo) assay. Also: in the data most compounds retested in dose-response had high values. The class given is functional. The note with it: 9.37 µM.

Another experiment is filed under the species Homo sapiens. Kind of experiment: To identify inhibition of the IFN signalling (Jak-Stat) pathway via expression of an eGFP reporter gene under the control of an IFN-stimulated response element (ISRE) containing MxA promoter. The class given is functional. To be noted: 30 µM.
The target of experiment [7] is T4, Tyrosyl-tRNA synthetase, putative (Trypanosoma cruzi (strain CL Brener)) (UniProt Q4DSP6).
T4 sequence (whole entry): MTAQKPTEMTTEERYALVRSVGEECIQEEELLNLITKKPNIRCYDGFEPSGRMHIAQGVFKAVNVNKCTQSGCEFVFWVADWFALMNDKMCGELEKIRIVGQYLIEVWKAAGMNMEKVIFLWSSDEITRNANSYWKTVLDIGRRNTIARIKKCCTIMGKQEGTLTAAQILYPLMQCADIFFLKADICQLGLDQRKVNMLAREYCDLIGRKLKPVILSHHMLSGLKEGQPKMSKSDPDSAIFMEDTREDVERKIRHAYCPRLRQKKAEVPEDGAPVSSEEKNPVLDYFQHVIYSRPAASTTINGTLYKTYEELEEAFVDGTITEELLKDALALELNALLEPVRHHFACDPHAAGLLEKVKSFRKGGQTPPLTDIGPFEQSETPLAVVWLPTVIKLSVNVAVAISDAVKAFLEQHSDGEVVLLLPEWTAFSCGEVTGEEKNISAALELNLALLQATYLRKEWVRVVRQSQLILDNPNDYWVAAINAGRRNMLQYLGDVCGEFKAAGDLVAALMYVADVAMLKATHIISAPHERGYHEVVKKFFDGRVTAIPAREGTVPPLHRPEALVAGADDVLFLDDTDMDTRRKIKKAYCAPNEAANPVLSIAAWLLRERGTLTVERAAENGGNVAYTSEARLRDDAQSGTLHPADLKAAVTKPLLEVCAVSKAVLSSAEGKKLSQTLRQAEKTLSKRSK
As to the kind of experiment: Trypanosoma cruzi tyrosyl tRNA synthetase (TcYRS) _High Tyrosine SOP. Also: in the data most compounds retested in dose-response had high values. The note with it: 30 µM. The class given is functional.

The target in experiment [8] is T4, Tyrosyl-tRNA synthetase, putative (Trypanosoma cruzi (strain CL Brener)). As to the kind of experiment: Trypanosoma cruzi tyrosyl tRNA synthetase (TcYRS) SOP. The class given is functional. To be noted: 30 µM.
Experiment [9] addresses Chromo domain-containing protein 1 (Saccharomyces cerevisiae (strain ATCC 204508 / S288c) (Baker's yeast)) (UniProt P32657). As to the kind of experiment: ScCHD-1 Enzyme Inhibition Assay. Also: in the data most compounds retested in dose-response had high values. Format: functional. To be noted: 30 µM.

Data on 10 compounds can be found in ChEMBL document CHEMBL3988442, “University of Dundee, Small-Polar-MMV Screening Library” (2021).

Each structure is given as a SMILES string. For some assays here: Measured potencies and affinities stand elsewhere.

Chromo domain-containing protein 1 (Saccharomyces cerevisiae (strain ATCC 204508 / S288c) (Baker's yeast)), sequence (P32657 whole entry, the tested form may be a part): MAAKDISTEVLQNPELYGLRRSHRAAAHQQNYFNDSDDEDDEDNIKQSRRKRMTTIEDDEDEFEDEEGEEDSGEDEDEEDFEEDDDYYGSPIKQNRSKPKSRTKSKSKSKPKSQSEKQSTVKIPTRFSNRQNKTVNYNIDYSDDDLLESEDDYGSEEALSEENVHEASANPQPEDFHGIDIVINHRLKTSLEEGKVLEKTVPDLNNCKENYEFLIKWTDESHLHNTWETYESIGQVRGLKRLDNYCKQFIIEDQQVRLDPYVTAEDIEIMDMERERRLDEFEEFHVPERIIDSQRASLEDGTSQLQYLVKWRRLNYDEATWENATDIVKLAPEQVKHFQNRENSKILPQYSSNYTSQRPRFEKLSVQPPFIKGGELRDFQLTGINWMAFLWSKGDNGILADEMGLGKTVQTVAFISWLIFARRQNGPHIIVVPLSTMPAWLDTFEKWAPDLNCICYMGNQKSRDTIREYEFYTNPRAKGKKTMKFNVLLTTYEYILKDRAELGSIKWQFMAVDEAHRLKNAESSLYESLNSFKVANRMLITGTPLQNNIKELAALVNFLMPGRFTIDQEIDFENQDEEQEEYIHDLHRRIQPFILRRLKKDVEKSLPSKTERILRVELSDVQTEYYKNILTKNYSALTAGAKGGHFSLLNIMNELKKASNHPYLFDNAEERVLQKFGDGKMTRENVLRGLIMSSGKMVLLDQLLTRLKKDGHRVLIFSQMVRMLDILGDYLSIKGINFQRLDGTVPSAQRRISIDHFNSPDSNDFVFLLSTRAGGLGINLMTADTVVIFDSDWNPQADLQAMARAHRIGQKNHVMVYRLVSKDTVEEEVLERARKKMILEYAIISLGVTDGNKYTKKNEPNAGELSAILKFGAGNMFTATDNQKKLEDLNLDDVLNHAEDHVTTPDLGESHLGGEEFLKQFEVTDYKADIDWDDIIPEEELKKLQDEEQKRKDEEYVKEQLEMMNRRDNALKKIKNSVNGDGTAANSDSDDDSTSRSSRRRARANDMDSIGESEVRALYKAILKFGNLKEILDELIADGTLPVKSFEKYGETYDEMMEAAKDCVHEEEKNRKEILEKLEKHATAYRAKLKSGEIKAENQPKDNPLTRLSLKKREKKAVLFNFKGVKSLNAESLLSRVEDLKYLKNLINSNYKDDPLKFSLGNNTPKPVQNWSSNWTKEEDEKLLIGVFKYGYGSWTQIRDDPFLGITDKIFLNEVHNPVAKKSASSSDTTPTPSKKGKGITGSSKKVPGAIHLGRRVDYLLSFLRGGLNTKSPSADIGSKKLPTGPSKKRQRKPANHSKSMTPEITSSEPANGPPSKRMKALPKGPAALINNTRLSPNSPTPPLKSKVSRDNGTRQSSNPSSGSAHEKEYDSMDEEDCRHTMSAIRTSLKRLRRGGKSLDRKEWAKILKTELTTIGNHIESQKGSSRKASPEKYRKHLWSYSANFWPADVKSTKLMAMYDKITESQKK
Protein translocase subunit SecA (Escherichia coli (strain K12)), sequence (P10408 whole entry): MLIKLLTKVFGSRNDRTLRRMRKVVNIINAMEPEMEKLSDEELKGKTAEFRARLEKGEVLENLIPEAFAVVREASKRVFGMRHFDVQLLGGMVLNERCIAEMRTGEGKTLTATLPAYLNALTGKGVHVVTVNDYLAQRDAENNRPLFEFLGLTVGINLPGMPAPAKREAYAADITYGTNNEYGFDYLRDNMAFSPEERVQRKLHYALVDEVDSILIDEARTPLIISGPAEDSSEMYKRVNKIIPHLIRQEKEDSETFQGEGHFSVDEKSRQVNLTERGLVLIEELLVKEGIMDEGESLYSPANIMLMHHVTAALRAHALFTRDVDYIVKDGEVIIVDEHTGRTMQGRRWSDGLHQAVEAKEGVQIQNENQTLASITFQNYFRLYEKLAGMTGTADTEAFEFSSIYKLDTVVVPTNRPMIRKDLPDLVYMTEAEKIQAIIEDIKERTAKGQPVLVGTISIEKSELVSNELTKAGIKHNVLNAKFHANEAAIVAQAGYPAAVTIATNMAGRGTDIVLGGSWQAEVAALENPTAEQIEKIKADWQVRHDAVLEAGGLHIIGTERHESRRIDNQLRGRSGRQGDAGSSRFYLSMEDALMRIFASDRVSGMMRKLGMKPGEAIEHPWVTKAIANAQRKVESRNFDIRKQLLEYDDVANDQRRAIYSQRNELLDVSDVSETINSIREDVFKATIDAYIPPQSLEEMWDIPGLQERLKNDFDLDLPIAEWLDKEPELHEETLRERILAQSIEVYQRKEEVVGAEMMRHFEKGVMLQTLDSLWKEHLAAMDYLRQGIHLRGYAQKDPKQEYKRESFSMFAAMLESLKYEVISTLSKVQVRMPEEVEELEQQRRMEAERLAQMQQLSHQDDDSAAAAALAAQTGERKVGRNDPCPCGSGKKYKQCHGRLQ

`CN1CCN(c2ncc3c(=O)n(-c4cccc(F)c4)c(=O)[nH]c3n2)CC1`: the Percent Effect was 0.451% in experiment [1]; 13.2% in [2]; 0.333% in experiment [3]; -0.649% in experiment [4]; -1.27% in the experiment with Trypanosoma cruzi; 7.1% in experiment [5]. Also, the Percent Effect is 18.9% in [6]; -9.16% in the experiment listed under Homo sapiens; 4.25% in [7]; 10.4% in [8]; 92.2% in [9].
`c1nc(COCC2CC2)c2n1CCCN(CC1CC1)C2`: the Percent Effect in experiment [1] was -8.2%; in experiment [2], -2.67%; in experiment [3], 1.44%; in experiment [4] it was 3.77%; in the experiment with Trypanosoma cruzi it was -2.12%; in experiment [5], -22.4%. Besides, the Percent Effect is -0.513% in experiment [6]; -0.93% in the experiment listed under Homo sapiens; -1.04% in experiment [7]; 0% in experiment [8]; 0.35% in [9].
As for `Cc1noc(C)c1CCC(=O)N1CCCN(Cc2cscn2)CC1`, the Percent Effect in experiment [1] was -1.71%; in experiment [2] it was 13.2%; in experiment [3] it was -5.71%; in experiment [4], -4.5%; with Trypanosoma cruzi, -3.76%; in [5], 6.9%. The Percent Effect in [6] was 21.1%; in the experiment listed under Homo sapiens, 23%; in experiment [7] it was 8.33%; in experiment [8], 17.1%; in experiment [9] it was -10.5%.
Turning to `COCc1cc(O)nc(C2CCCN(Cc3cc(OC)ccc3F)C2)n1` (stereo not given), the Percent Effect in [1] was -7.04%; in experiment [2], 1.35%; in experiment [3], 4.88%; in experiment [4], 5.64%; in the experiment on Trypanosoma cruzi, -3.56%; in experiment [5], -2.09%. In addition, the Percent Effect was -0.312% in experiment [6]; 16.7% in the experiment filed under Homo sapiens; -2.15% in experiment [7]; -1.3% in experiment [8]; -9.01% in [9].
With `O=C(NCc1ccco1)C1CCCN1Cc1nc(-c2ccco2)no1` (stereo not given), the Percent Effect in [1] was -0.649%; in [2], 13.5%; in [3], 0.501%; in experiment [4] it was -7.57%; in the experiment on Trypanosoma cruzi, -4.18%; in [5] it was 4.99%. Moreover, the Percent Effect in experiment [6] is 7.9%; in the experiment filed under Homo sapiens, 10.9%; in [7], 7.92%; in experiment [8], 15.8%; in [9] it was -0.371%.
As for `O=C1N(Cc2ccc(F)c(F)c2)CCCC12CCN(C1CCSCC1)C2` (stereo not given), the Percent Effect in [1] was -4.12%; in experiment [2] it was -8%; in experiment [3], -4.64%; in [4], 30.2%; with Trypanosoma cruzi it was 9.25%; in experiment [5], 23.4%. In addition, the Percent Effect in experiment [6] is 9.77%; in the experiment filed under Homo sapiens, 3.27%; in experiment [7], 15.8%; in experiment [8], 25.9%; in [9] it was 0.965%.
Take `CN(C)C(=O)COC[C@]12COC[C@H]1CN(Cc1ccoc1)C2`: the Percent Effect is -2.44% in [1]; 2.7% in experiment [2]; -3.89% in [3]; 10.2% in [4]; 5.77% in the experiment with Trypanosoma cruzi; 7.69% in experiment [5]. Besides, the Percent Effect in experiment [6] was 2.49%; in the experiment filed under Homo sapiens it was 5.51%; in experiment [7], 4.3%; in experiment [8], 1.24%; in experiment [9] it was -5.77%.
Take `CN(CC(F)(F)F)C(=O)C1CSCN1C(=O)OC(C)(C)C` (stereo not given): the Percent Effect in [1] is -2.64%; in experiment [2], 2.74%; in experiment [3], -4.74%; in experiment [4], -3.23%; with Trypanosoma cruzi, -3.33%; in experiment [5], 2.27%. Moreover, the Percent Effect in experiment [6] is 11.9%; in the experiment listed under Homo sapiens, 2.3%; in experiment [7], 1.07%; in [8], 7.5%; in [9] it was -1.01%.
As to `CCN(C(=O)Nc1cccnc1OC)C1CC1`, the Percent Effect was -6.66% in experiment [1]; 15.6% in experiment [2]; -6.43% in experiment [3]; 15.2% in [4]; 5.24% in the experiment on Trypanosoma cruzi; -3.2% in [5]. Further, the Percent Effect in experiment [6] was 7.6%; in the experiment listed under Homo sapiens, 5.42%; in experiment [7], 4.85%; in experiment [8], 19.5%; in [9], -9.65%.
In the case of `COc1c(CNCc2cccc(CN(C)C)c2)c(C)nn1C`, the Percent Effect was -7.85% in experiment [1]; 10.8% in experiment [2]; -5.13% in experiment [3]; 6.33% in experiment [4]; -2.17% in the experiment on Trypanosoma cruzi; -4.01% in [5]. Further, the Percent Effect is -0.36% in experiment [6]; 13.9% in the experiment filed under Homo sapiens; 4.43% in [7]; 6.17% in experiment [8]; -5.81% in experiment [9].
